This is an account of results in ChEMBL document CHEMBL1961873, “Compounds: GSK PKIS; Assays: Nanosyn kinase panel” (2012).

Assay [1] addresses T1, Serine/threonine-protein kinase Nek9 (Homo sapiens) (UniProt Q8TD19).
T1 sequence (whole entry): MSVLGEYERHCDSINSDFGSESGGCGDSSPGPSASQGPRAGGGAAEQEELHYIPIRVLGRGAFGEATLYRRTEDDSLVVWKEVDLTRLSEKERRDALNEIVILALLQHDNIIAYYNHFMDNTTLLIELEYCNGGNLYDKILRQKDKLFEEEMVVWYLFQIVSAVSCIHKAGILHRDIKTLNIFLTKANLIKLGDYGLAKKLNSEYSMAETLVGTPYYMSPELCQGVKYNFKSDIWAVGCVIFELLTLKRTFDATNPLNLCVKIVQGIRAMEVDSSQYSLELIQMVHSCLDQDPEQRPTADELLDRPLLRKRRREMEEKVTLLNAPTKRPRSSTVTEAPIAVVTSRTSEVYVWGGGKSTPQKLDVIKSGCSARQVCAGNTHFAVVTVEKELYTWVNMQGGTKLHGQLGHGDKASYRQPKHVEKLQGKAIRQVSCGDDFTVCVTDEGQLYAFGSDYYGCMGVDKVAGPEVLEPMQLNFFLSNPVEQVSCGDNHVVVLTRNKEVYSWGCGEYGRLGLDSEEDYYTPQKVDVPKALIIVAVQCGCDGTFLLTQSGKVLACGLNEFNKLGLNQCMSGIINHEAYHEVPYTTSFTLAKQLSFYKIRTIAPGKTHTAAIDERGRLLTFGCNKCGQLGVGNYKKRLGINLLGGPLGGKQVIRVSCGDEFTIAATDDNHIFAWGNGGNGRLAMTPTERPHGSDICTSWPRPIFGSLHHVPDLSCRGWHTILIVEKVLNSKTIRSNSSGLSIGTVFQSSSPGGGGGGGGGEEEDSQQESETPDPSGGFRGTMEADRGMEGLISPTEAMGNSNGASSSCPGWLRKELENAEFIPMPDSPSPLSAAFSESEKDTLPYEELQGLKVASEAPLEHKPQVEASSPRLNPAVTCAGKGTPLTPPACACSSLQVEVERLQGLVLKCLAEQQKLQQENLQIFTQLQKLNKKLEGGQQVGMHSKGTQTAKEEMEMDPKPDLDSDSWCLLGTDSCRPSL
As to conditions: at 1 µM.

Assay [2] has as its target Serine/threonine-protein kinase PLK1 (Homo sapiens) (UniProt P53350). Conditions: at 0.1 µM.
For assay [3] the target is unchanged. As to conditions: at 1 µM.
For assay [4], the target named is T2, Dual specificity protein kinase TTK (Homo sapiens) (UniProt P33981).
T2 sequence (whole entry): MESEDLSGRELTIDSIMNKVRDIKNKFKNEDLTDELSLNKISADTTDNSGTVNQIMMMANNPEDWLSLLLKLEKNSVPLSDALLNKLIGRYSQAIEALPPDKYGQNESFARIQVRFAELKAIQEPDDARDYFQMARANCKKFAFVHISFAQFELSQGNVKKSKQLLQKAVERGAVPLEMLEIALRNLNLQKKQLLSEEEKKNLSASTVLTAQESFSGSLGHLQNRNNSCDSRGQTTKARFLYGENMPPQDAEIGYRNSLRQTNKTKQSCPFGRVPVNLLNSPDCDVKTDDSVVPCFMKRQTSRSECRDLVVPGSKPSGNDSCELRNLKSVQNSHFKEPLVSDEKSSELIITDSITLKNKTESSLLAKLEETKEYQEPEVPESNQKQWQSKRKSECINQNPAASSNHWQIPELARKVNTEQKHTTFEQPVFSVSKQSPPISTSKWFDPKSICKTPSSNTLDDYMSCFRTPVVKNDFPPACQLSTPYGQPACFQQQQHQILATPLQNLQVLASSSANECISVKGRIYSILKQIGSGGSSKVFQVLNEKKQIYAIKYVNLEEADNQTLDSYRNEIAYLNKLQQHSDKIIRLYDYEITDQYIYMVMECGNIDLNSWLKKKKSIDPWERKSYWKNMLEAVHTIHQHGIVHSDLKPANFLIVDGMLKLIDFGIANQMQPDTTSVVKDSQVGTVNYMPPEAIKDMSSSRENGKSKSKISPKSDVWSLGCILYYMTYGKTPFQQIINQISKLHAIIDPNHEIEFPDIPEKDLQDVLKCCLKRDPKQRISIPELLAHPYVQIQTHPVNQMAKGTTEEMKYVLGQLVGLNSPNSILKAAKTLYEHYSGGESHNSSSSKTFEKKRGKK
As to conditions: at 0.1 µM.

The test system of assay [5] is T3, Receptor-type tyrosine-protein kinase FLT3 (Homo sapiens), P36888 [D835Y].
T3 sequence (whole entry): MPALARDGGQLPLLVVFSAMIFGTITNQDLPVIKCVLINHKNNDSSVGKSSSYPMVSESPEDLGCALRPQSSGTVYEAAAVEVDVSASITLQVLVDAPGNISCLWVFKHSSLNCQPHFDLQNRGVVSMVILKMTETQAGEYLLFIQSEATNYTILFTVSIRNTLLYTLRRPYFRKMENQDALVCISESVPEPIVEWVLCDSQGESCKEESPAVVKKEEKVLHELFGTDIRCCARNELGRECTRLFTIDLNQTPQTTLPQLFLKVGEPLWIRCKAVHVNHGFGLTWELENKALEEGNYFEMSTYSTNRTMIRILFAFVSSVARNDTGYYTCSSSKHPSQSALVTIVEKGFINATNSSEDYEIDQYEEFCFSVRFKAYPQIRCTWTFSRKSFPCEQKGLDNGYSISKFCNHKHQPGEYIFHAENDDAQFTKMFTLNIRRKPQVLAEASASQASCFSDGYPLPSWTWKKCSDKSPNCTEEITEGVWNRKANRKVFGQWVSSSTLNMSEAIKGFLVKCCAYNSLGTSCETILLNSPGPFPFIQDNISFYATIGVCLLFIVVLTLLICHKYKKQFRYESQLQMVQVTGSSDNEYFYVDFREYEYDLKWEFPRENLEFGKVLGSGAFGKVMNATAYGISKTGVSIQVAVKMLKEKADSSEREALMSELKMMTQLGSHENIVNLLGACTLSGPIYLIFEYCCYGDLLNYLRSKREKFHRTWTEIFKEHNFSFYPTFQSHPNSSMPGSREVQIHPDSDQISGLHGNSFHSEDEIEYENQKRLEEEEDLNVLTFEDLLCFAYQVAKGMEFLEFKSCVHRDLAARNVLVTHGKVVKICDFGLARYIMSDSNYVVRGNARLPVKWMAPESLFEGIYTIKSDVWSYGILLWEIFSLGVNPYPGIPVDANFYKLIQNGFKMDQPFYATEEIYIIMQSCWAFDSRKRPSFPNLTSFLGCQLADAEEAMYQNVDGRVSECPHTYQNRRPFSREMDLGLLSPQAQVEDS
As to conditions: at 1 µM.

In assay [6] the target is Vascular endothelial growth factor receptor 3 (Homo sapiens) (UniProt P35916). Conditions: at 0.1 µM.
Chain of Vascular endothelial growth factor receptor 3 (Homo sapiens) (P35916 whole entry): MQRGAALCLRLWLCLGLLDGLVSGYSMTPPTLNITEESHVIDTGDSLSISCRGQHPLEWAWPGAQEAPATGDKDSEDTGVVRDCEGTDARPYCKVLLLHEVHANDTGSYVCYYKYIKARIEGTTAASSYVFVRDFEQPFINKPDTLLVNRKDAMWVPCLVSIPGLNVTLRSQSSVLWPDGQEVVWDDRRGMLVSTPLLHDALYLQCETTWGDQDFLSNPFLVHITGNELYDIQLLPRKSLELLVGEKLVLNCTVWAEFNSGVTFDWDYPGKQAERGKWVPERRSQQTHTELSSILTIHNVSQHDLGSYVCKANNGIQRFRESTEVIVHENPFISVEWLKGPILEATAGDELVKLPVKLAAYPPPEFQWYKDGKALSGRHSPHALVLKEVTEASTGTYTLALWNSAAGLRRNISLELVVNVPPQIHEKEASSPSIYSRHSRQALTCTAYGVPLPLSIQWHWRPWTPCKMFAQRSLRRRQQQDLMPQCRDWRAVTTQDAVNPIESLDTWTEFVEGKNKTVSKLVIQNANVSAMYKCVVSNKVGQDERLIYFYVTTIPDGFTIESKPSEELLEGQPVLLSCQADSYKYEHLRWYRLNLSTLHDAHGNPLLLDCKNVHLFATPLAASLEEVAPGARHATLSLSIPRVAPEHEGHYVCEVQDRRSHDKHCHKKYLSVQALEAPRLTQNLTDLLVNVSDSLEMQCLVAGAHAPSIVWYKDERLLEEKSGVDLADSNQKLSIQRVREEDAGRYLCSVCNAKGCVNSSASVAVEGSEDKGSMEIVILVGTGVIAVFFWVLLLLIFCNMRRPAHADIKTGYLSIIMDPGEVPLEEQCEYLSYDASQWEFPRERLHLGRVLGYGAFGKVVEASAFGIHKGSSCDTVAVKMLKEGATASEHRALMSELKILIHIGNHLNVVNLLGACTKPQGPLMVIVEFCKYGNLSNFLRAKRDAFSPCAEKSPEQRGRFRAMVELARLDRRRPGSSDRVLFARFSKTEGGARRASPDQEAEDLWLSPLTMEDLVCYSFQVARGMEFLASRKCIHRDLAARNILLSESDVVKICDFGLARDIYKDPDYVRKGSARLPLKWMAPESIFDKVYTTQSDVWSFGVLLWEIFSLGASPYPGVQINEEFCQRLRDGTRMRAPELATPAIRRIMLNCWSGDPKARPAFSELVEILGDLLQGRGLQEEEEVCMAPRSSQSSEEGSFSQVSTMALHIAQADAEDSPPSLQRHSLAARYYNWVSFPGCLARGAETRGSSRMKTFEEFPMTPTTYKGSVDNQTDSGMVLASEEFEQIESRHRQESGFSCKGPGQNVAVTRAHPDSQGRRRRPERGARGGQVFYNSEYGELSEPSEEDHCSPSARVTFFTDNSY
Assay [7] shares this target. Conditions: at 1 µM.
Assay [8] deals with Macrophage colony-stimulating factor 1 receptor (Homo sapiens) (UniProt P07333). As to conditions: at 0.1 µM.
Chain of Macrophage colony-stimulating factor 1 receptor (Homo sapiens) (P07333 whole entry): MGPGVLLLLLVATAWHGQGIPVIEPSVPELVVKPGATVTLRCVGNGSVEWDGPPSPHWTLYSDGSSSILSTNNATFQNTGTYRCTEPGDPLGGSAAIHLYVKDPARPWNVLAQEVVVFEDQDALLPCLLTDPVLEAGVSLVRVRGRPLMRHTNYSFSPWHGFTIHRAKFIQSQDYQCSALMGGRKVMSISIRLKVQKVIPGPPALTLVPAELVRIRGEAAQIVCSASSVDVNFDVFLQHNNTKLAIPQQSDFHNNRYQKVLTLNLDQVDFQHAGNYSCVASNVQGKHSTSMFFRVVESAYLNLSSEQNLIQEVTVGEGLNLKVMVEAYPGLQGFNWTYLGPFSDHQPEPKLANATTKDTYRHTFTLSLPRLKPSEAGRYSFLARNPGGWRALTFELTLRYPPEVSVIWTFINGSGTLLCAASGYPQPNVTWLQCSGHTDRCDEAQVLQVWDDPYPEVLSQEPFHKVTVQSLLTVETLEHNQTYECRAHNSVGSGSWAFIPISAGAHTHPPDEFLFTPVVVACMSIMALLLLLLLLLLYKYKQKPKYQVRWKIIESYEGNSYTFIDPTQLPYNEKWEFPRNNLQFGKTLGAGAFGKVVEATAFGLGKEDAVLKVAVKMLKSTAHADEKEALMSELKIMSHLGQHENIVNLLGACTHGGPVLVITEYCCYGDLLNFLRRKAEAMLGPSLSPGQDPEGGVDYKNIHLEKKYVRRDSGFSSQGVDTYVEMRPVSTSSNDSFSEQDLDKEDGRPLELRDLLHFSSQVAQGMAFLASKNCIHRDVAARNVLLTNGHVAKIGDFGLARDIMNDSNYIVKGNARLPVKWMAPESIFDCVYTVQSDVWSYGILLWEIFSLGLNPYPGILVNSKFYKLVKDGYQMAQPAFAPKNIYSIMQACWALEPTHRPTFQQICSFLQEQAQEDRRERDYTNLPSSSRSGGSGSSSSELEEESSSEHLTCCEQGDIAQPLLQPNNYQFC
For assay [9] the target is unchanged. Conditions: at 1 µM.
Assay [10] deals with Tyrosine-protein kinase Fyn (Homo sapiens) (UniProt P06241). Conditions: at 0.1 µM.
Chain of Tyrosine-protein kinase Fyn (Homo sapiens) (P06241 2-537 limits assumed): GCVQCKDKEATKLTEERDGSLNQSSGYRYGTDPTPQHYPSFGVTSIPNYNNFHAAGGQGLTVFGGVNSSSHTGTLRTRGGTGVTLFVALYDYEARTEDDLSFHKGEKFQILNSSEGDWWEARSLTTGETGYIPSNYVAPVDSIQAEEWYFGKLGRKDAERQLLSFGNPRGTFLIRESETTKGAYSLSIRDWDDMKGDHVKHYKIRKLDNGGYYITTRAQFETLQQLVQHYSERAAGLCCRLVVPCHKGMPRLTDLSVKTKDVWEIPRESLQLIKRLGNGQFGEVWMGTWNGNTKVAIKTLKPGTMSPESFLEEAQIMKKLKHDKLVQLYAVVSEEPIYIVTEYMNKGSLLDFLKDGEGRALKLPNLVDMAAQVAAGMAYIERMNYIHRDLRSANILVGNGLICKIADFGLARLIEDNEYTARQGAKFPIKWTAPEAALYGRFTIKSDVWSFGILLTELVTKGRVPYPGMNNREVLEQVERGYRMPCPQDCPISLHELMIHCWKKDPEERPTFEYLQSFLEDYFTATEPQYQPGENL

Chain of Serine/threonine-protein kinase PLK1 (Homo sapiens) (P53350 whole entry): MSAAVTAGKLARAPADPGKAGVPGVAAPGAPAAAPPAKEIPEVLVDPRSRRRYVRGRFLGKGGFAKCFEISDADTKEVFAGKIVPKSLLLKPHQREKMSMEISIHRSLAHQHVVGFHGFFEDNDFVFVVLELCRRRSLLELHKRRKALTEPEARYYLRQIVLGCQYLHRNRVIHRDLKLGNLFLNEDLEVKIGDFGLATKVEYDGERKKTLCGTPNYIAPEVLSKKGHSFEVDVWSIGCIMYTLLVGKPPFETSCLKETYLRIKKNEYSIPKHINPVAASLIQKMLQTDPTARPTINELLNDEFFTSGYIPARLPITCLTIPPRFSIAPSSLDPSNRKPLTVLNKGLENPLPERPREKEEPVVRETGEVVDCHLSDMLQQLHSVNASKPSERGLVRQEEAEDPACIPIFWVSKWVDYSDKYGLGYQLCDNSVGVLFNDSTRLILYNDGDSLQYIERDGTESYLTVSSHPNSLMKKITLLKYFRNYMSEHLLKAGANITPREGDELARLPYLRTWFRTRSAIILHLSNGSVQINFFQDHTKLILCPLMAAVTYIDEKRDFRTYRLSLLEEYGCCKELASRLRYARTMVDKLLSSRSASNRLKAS

The inhibition is the relative decrease from the control value, in per cent. Regarding `CC(=O)NCc1cccc(C#Cc2cncnc2Nc2ccc(OCc3cccc(F)c3)c(Cl)c2)c1`, the inhibition is -3.77% in assay [1]; 1.79% in [2]; 1.35% in [3]; 8.83% in [4]; -1.12% in assay [5]; 2.27% in [6]. Moreover, the inhibition in [7] was 3.6%; in assay [8] it was 1.13%; in assay [9], 0.82%; in [10], 1.08%.

Regarding `Fc1ccc(-c2nn3ccccc3c2-c2ccncc2)cc1`, the inhibition in assay [1] was 1.86%; in [2], 1.11%; in assay [3], 0.66%; in [4], 1.74%; in assay [5], 1.27%; in [6], -0.54%. The inhibition is 1.83% in [7], -0.59% in assay [8], 7.67% in [9] and 0.52% in assay [10].

With `CCn1c(-c2nonc2N)nc2c(C#CC(C)(C)O)ncc(OC3CCNCC3)c21`, the inhibition in assay [1] is 5.22%; in assay [2], 2.8%; in [3], 5%; in [4] it was 5.34%; in assay [5], 0.12%; in assay [6], 8.92%. The inhibition is 26.6% in [7], 1.2% in assay [8], 2.92% in [9] and 1.53% in assay [10].

For the compound `COc1ccc(-c2oc3ncnc(N)c3c2-c2ccc(NC(=O)Nc3cc(C(F)(F)F)ccc3F)cc2)cc1`, the inhibition is 39.3% in assay [1]; 5.59% in [2]; 4.48% in [3]; 8.85% in assay [4]; 47.1% in assay [5]; 47.4% in assay [6]. Further, the inhibition in [7] was determined as 98.4%; in assay [8] it was 21.9%; in [9], 90.2%; in [10], 8%.

Consider `COc1cc(N2CCN(C(C)C)CC2)ccc1Nc1nc(Nc2ccc(F)cc2C(N)=O)c2cc[nH]c2n1`, for which the inhibition in assay [1] turned out to be 13.5%; in assay [2] it was 16%; in assay [3], 64.8%; in [4], 83%; in assay [5], 40.7%; in [6], 3.45%. Moreover, the inhibition was determined as 2.68% in assay [7], 11.7% in assay [8], 48.1% in assay [9] and 2.48% in assay [10].

As for `CC(=O)Nc1cccc(C#Cc2cncnc2Nc2ccc(OCc3cccc(F)c3)c(Cl)c2)c1`, the inhibition in assay [1] is 2.42%; in [2], 2.3%; in assay [3], 2.89%; in assay [4], 3.58%; in [5], -2.98%; in assay [6], 2.87%. In addition, the inhibition was determined as 3.83% in assay [7], 0.82% in [8], 4.6% in [9] and 0.68% in [10].

Take `c1ccc(COc2ccc(Nc3ncnc4ccc(-c5ccco5)cc34)cc2)cc1`: the inhibition in assay [1] was 5.01%; in assay [2] it was 1.78%; in assay [3], 0.52%; in [4], 5.13%; in assay [5], -0.59%; in assay [6], 1.83%. Further, the inhibition in assay [7] is 0.93%; in assay [8] it was -2.64%; in assay [9], 0.74%; in [10], 0.27%.

`N#Cc1c(NC(=O)CN2CCOCC2)sc2c1CCCC2`: the inhibition in [1] is 1.68%; in [2], 2.26%; in assay [3], 2.27%; in assay [4], 9.9%; in assay [5] it was 0.1%; in [6] it was 0.77%. The inhibition in assay [7] was found to be 3.83%; in assay [8], 5.19%; in assay [9], 2.67%; in assay [10], 0.52%.

Take `COc1ccc2c(-c3ccnc(Nc4cccc(OC(F)(F)F)c4)n3)cnn2n1`: the inhibition in assay [1] turned out to be 10.2%; in assay [2], 3.05%; in [3] it was 3.9%; in [4], 5.81%; in assay [5] it was 15.6%; in assay [6], 4.15%. The inhibition in assay [7] is 5.87%; in [8], 7.22%; in assay [9] it was 33.3%; in [10], 2.72%.

`[O-][S+]1CCN(Cc2ccc(-c3ccc4ncnc(Nc5ccc(OCc6cccc(F)c6)c(Cl)c5)c4c3)o2)CC1`: the inhibition in assay [1] is 11.6%; in [2], 4.06%; in [3], 4.68%; in assay [4], 14.8%; in assay [5], -0.26%; in assay [6], 4.68%. Further, the inhibition stood at 7.72% in [7], 1.84% in assay [8], 5.71% in assay [9] and 1.57% in [10].

Turning to `O=C(Nc1n[nH]c2cc(-c3ccc(F)cc3)ccc12)C1CC1`, the inhibition was determined as 6.43% in [1]; 2.87% in [2]; 1.93% in assay [3]; 6.08% in assay [4]; 1.98% in assay [5]; 1.27% in assay [6]. The inhibition amounted to 1.78% in assay [7], 1.64% in [8], 1.6% in assay [9] and 2.62% in assay [10].

On to `CCN(CC)S(=O)(=O)c1ccc(OC)c(Nc2ncc(-c3ccccc3)o2)c1`, for which the inhibition was 1.83% in assay [1]; 0.06% in [2]; 0.24% in assay [3]; 2.04% in [4]; 69.9% in assay [5]; 30.9% in [6]. For the same compound, the inhibition in [7] worked out at 85.5%; in assay [8], 42.4%; in assay [9] it was 84.8%; in assay [10], 6.94%.

For the compound `CCn1c(-c2nonc2N)nc2cnc(Oc3cccc(NC(=O)c4ccc(N(C)C)cc4)c3)cc21`, the inhibition is 5.29% in assay [1]; 1.86% in assay [2]; 1.97% in [3]; 3.52% in assay [4]; 0.83% in assay [5]; 0.61% in assay [6]. The inhibition in [7] was 2.01%; in assay [8], -0.02%; in [9], 0.23%; in [10], 1.66%.

Regarding `COc1cc2ncn(-c3cc(OCc4ccccc4C(F)(F)F)c(C(=O)N(C)C)s3)c2cc1OC`, the inhibition in [1] was 3.25%; in assay [2], 3.97%; in assay [3], 3.34%; in assay [4], 4.69%; in [5], 1.1%; in assay [6] it was 0.79%. The inhibition in assay [7] was 15.2%; in [8], 4.5%; in assay [9], 3.31%; in assay [10], 1.31%.

For `Nc1nc(-c2cccc(Cl)c2)c(-c2ccc3ncccc3n2)s1`, the inhibition in assay [1] is 12.5%; in assay [2], 3.47%; in assay [3] it was 4.49%; in assay [4], 14%; in assay [5], 0.82%; in assay [6], 0.27%. In addition, the inhibition was 9.77% in assay [7], 1.82% in assay [8], 2.3% in [9] and 4.49% in assay [10].

In the case of `O=S(=O)(CCNCc1ccc(-c2ccc3ncnc(Nc4ccc(OCc5cccc(F)c5)c(Cl)c4)c3c2)o1)c1ccccc1`, the inhibition is 4.64% in [1]; 6% in assay [2]; 5.8% in [3]; 7.34% in [4]; -1.66% in [5]; 4.59% in assay [6]. The inhibition in assay [7] was 7.11%; in [8], 2.22%; in assay [9], 8.85%; in assay [10], 2.58%.
